# What was measured:
# Assay in all cases: DAPPL (digital affinity profiling via proximity ligation, sequencing); 10 mM Tris-HCl pH 7.5, 50 mM NaCl, 1 mM DTT, 4% glycerol, room temperature, 30 min; GST-TFs on glutathione beads, 16-mer random dsDNA library, 0.1% formaldehyde crosslink after washing; high values mean tight binding
# FLI1 = molecular target: T1, FLI1 (Homo sapiens, UniProt Q01543 1-452); settings: protein: recombinant; tags: N-terminal GST; dsDNA, one strand shown
# T1 sequence: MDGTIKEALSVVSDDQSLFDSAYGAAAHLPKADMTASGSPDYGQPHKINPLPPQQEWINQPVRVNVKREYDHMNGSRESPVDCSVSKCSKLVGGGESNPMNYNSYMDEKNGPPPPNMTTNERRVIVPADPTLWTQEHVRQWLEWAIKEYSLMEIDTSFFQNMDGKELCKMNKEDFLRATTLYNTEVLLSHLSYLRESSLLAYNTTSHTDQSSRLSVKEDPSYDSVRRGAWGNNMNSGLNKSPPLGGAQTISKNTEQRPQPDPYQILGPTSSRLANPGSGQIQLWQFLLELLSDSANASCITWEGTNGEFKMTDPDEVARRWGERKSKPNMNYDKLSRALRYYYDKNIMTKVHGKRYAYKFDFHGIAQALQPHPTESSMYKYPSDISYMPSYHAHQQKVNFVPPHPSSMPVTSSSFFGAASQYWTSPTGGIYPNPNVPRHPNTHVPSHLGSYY
# How it was run: (§1)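 The binding signal reported is, for every hexamer, its read frequency for a factor over its read frequency for the tag-only sample. Reads came from pools of yeast-expressed, GST-fused human transcription factors on glutathione beads, barcoded with DNA and mixed with that sample, which were incubated with 200 nmole of a random double-stranded 16-mer DNA library in Tris/NaCl/DTT/glycerol buffer at room temperature for 30 min. After washing, the pools were crosslinked with 0.1% formaldehyde, proximity-ligated with BsaI/T4 ligase for 1 h at 37 °C, PCR-amplified and sequenced on an Illumina NextSeq500.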
# ELK1 = molecular target: T2, ELK1 (Homo sapiens, UniProt P19419 1-428); settings: protein: recombinant; tags: N-terminal GST; dsDNA, one strand shown
# T2 sequence: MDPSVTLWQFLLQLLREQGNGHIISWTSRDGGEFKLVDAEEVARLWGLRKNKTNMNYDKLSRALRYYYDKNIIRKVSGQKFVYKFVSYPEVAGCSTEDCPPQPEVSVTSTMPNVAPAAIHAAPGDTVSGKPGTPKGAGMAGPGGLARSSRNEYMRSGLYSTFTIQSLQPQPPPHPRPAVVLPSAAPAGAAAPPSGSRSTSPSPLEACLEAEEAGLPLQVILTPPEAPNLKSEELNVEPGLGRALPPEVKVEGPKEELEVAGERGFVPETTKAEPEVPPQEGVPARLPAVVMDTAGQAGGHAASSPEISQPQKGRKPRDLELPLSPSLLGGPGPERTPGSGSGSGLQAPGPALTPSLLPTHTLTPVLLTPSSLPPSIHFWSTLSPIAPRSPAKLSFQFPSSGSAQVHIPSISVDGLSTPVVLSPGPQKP
# How it was run: as §1
# GABPA = molecular target: T3, GABPA (Homo sapiens, UniProt Q06546 1-454); settings: protein: recombinant; tags: N-terminal GST; dsDNA, one strand shown
# T3 sequence: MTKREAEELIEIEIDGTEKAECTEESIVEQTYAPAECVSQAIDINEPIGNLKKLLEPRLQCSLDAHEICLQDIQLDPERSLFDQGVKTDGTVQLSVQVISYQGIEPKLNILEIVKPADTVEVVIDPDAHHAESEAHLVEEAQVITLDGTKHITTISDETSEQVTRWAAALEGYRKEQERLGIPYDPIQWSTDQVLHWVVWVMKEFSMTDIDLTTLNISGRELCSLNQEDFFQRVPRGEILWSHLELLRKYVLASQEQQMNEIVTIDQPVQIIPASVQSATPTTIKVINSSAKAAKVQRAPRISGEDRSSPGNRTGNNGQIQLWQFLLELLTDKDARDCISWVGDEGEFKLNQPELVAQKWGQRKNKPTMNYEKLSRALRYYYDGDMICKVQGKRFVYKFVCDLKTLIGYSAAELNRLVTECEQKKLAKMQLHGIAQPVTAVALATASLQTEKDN
# How it was run: as §1
# ERG = molecular target: T4, ERG (Homo sapiens, UniProt P11308 1-479); settings: protein: recombinant; tags: N-terminal GST; dsDNA, one strand shown
# T4 sequence: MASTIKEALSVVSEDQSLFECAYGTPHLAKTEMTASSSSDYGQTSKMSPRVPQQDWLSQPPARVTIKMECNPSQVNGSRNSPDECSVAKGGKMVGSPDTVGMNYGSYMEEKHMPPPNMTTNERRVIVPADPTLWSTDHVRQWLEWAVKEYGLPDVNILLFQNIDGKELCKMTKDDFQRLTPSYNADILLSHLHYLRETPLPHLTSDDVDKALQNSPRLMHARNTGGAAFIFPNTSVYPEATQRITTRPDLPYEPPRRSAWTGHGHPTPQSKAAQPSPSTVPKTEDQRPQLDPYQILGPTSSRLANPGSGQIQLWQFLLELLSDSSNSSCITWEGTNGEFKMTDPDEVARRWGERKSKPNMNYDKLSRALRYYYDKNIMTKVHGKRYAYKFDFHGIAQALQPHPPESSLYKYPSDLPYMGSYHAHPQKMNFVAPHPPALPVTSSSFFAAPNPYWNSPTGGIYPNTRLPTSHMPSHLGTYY
# How it was run: as §1
# ELF1 = ELF1 (Homo sapiens, UniProt P32519 1-619); settings: protein: recombinant; tags: N-terminal GST; dsDNA, one strand shown
# How it was run: as §1
# EHF = molecular target: T5, EHF (Homo sapiens, UniProt Q9NZC4 1-300); settings: protein: recombinant; tags: N-terminal GST; dsDNA, one strand shown
# T5 sequence: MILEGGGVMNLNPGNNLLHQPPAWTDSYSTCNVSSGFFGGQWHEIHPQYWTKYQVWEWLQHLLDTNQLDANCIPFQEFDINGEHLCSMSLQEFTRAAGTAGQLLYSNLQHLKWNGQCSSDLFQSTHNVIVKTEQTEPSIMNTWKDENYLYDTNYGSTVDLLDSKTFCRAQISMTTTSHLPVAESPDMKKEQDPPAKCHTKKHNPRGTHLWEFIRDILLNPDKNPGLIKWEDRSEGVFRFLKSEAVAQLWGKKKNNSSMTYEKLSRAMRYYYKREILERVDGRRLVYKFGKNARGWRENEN
# How it was run: as §1
# SPI1 = SPI1 (Homo sapiens, UniProt P17947 1-270); settings: protein: recombinant; tags: N-terminal GST; dsDNA, one strand shown
# How it was run: as §1
# SPIB = SPIB (Homo sapiens, UniProt Q01892 1-262); settings: protein: recombinant; tags: N-terminal GST; dsDNA, one strand shown
# How it was run: as §1
# ELK3 = molecular target: T6, ELK3 (Homo sapiens, UniProt P41970 1-407); settings: protein: recombinant; tags: N-terminal GST; dsDNA, one strand shown
# T6 sequence: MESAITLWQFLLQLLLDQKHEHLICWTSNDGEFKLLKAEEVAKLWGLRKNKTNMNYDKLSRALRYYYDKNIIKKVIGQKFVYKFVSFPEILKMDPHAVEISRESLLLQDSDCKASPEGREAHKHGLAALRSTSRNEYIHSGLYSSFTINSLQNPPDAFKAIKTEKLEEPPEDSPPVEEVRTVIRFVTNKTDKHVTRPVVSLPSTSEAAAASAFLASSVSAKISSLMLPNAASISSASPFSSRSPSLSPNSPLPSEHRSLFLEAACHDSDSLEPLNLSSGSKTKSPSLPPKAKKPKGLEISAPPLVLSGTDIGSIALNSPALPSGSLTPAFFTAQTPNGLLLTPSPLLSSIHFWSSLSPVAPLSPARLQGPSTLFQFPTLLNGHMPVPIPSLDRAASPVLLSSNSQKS
# How it was run: as §1
# FEV = molecular target: T7, FEV (Homo sapiens, UniProt Q99581 1-238); settings: protein: recombinant; tags: N-terminal GST; dsDNA, one strand shown
# T7 sequence: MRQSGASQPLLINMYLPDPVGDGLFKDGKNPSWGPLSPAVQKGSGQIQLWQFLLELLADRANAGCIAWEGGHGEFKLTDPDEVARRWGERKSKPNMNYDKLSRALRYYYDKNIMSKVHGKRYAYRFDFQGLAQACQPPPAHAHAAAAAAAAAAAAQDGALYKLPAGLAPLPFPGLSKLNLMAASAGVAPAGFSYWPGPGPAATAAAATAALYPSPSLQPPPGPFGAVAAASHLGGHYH
# How it was run: as §1
# ETV5 = ETV5 (Homo sapiens, UniProt P41161 1-510); settings: protein: recombinant; tags: N-terminal GST; dsDNA, one strand shown
# How it was run: as §1
# HSF1 = HSF1 (Homo sapiens, UniProt Q00613 1-529); settings: protein: recombinant; tags: N-terminal GST; chain copies: 3; dsDNA, one strand shown
# How it was run: as §1
# SPIC = molecular target: T8, SPIC (Homo sapiens, UniProt Q8N5J4 1-248); settings: protein: recombinant; tags: N-terminal GST; dsDNA, one strand shown
# T8 sequence: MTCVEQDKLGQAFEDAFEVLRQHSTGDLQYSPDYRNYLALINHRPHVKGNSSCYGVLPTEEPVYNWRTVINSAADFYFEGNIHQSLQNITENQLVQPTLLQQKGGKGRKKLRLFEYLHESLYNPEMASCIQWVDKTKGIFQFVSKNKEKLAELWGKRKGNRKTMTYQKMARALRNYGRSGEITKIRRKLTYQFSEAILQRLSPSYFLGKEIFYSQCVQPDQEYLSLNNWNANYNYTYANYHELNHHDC
# How it was run: as §1
# ELF4 = ELF4 (Homo sapiens, UniProt Q99607 1-663); settings: protein: recombinant; tags: N-terminal GST; dsDNA, one strand shown
# How it was run: as §1
# ELK4 = molecular target: T9, ELK4 (Homo sapiens, UniProt P28324-2 1-405); settings: protein: recombinant; tags: N-terminal GST; dsDNA, one strand shown
# T9 sequence: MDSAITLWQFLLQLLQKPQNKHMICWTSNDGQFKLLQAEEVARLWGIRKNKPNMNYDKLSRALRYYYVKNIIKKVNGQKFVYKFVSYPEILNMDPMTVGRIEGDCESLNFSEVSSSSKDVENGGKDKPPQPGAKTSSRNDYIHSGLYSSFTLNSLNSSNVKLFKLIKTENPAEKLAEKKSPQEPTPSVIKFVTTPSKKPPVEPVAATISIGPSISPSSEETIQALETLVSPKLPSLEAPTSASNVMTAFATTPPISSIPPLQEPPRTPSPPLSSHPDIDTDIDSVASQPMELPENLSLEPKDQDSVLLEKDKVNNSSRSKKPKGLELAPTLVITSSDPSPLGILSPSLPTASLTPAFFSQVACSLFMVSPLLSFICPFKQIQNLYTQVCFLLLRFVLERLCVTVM
# How it was run: as §1
# ETV2 = molecular target: T10, ETV2 (Homo sapiens, UniProt O00321 1-342); settings: protein: recombinant; tags: N-terminal GST; dsDNA, one strand shown
# T10 sequence: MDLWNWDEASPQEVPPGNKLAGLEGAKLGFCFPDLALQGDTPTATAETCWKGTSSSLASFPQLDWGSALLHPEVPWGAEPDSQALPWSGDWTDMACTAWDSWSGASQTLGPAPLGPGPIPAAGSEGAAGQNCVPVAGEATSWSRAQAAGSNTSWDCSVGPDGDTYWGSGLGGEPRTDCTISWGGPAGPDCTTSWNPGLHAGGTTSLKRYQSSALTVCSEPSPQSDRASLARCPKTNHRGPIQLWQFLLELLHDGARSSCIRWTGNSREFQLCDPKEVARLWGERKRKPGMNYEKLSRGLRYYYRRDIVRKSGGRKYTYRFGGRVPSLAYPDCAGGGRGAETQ
# How it was run: as §1
# ELF3 = molecular target: T11, ELF3 (Homo sapiens, UniProt P78545 1-371); settings: protein: recombinant; tags: N-terminal GST; dsDNA, one strand shown
# T11 sequence: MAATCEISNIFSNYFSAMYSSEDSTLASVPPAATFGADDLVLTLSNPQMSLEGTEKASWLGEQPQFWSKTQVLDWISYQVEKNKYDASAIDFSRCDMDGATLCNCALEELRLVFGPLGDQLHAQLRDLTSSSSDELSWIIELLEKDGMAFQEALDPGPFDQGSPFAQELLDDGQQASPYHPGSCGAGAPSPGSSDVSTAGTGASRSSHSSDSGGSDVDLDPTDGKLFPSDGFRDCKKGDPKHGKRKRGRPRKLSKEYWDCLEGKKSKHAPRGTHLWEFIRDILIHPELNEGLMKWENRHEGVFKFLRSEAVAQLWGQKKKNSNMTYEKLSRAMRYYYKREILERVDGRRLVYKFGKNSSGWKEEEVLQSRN
# How it was run: as §1
# ETV1 = ETV1 (Homo sapiens, UniProt P50549 1-477); settings: protein: recombinant; tags: N-terminal GST; dsDNA, one strand shown
# How it was run: as §1
# ETV1, sequence (P50549 whole entry): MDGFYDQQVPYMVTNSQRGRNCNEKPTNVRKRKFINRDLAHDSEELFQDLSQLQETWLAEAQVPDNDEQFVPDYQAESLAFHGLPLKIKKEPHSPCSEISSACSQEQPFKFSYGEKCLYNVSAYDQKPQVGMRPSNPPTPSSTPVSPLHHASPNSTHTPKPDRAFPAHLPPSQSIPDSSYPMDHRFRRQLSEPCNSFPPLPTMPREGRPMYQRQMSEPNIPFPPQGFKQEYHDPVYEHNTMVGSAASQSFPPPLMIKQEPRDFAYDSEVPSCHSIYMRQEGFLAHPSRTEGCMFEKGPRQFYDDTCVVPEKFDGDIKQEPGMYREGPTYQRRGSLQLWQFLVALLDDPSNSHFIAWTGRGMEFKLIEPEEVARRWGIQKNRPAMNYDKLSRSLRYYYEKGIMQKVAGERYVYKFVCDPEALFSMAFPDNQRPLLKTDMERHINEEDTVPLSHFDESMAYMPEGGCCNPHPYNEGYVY
# ELF1, sequence (P32519 whole entry): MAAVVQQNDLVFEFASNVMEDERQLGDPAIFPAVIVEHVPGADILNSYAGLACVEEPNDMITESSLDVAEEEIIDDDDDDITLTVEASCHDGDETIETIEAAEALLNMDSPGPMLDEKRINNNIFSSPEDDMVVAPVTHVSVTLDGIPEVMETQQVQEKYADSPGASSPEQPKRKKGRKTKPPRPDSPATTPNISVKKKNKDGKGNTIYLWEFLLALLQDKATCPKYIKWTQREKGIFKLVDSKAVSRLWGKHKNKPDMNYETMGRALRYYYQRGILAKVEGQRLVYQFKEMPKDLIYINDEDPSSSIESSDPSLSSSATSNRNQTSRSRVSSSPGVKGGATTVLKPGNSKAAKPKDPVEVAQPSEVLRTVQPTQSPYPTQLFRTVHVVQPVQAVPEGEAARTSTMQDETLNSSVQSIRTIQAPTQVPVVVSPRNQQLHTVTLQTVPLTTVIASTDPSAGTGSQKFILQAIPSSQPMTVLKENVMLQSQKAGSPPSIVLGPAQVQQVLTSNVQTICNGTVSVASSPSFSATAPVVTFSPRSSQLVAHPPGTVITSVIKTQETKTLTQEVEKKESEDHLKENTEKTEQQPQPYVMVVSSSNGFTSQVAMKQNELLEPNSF
# ELF4, sequence (Q99607 whole entry): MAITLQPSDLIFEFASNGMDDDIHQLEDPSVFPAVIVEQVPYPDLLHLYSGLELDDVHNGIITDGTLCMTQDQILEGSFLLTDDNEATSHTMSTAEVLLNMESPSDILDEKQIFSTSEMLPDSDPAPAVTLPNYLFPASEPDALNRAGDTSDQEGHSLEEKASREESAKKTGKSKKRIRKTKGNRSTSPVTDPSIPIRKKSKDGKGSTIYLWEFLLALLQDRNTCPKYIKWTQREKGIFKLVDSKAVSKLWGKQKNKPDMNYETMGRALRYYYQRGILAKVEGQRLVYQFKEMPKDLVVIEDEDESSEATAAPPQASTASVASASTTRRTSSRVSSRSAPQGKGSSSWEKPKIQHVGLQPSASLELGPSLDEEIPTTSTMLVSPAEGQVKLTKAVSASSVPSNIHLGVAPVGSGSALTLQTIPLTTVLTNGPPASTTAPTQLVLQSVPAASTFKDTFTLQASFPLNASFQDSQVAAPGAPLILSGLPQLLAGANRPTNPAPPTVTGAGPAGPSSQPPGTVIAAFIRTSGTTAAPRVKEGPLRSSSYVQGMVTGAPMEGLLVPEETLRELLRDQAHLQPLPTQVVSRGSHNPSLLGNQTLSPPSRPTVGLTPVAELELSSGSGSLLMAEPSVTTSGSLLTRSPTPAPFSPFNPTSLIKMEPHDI
# ETV5, sequence (P41161 whole entry): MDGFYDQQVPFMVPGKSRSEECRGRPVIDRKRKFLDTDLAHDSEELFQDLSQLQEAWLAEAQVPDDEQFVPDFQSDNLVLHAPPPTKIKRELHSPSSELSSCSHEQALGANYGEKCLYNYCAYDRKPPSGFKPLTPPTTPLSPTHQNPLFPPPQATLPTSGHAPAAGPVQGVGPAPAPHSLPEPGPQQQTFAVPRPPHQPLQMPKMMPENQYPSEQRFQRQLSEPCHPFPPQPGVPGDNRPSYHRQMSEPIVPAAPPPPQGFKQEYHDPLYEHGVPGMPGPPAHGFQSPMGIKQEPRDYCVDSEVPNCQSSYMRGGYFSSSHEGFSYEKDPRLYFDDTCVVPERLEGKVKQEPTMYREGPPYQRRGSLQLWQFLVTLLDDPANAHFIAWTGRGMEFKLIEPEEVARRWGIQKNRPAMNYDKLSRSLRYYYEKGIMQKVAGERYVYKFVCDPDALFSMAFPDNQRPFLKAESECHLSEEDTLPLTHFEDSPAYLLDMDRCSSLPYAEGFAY
# HSF1, sequence (Q00613 whole entry): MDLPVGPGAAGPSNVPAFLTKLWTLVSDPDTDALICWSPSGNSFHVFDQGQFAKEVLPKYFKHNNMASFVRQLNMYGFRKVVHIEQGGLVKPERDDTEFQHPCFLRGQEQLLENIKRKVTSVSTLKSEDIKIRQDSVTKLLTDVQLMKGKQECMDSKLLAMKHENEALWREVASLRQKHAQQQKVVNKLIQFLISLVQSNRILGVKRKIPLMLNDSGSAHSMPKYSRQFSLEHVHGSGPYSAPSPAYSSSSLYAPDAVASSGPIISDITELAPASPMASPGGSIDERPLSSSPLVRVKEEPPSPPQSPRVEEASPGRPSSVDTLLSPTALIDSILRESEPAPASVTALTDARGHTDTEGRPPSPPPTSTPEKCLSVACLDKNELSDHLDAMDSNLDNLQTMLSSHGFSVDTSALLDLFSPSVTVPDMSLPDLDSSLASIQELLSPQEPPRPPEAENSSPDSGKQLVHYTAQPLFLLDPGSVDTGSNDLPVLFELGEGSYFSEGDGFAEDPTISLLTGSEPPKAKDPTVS
# SPIB, sequence (Q01892 whole entry): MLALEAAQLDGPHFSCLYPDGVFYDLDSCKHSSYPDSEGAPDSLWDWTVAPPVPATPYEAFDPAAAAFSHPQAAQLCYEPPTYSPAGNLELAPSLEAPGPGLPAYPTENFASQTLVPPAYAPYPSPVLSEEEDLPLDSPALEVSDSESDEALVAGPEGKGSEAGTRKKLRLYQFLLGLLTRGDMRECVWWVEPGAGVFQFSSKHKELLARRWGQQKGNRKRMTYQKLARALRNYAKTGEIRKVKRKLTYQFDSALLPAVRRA
sequence,measurement,setting,value
TGAATG,binding signal,FLI1,"1.16 fold enrichment (6-mer frequency, TF over GST control)"
same,binding signal,ELK1,"1.28 fold enrichment (6-mer frequency, TF over GST control)"
same,binding signal,GABPA,"1.17 fold enrichment (6-mer frequency, TF over GST control)"
same,binding signal,ERG,"1.21 fold enrichment (6-mer frequency, TF over GST control)"
same,binding signal,ELF1,"1.2 fold enrichment (6-mer frequency, TF over GST control)"
same,binding signal,EHF,"1.19 fold enrichment (6-mer frequency, TF over GST control)"
same,binding signal,SPI1,"1.26 fold enrichment (6-mer frequency, TF over GST control)"
same,binding signal,SPIB,"1.23 fold enrichment (6-mer frequency, TF over GST control)"
same,binding signal,ELK3,"1.09 fold enrichment (6-mer frequency, TF over GST control)"
same,binding signal,FEV,"1.19 fold enrichment (6-mer frequency, TF over GST control)"
same,binding signal,ETV5,"1.1 fold enrichment (6-mer frequency, TF over GST control)"
same,binding signal,HSF1,"1.15 fold enrichment (6-mer frequency, TF over GST control)"
same,binding signal,SPIC,"1.03 fold enrichment (6-mer frequency, TF over GST control)"
same,binding signal,ELF4,"1.16 fold enrichment (6-mer frequency, TF over GST control)"
same,binding signal,ELK4,"1.2 fold enrichment (6-mer frequency, TF over GST control)"
same,binding signal,ETV2,"1.37 fold enrichment (6-mer frequency, TF over GST control)"
same,binding signal,ELF3,"1.08 fold enrichment (6-mer frequency, TF over GST control)"
same,binding signal,ETV1,"1.14 fold enrichment (6-mer frequency, TF over GST control)"

# Reference: PMC7862700, “An all-to-all approach to the identification of sequence-specific readers for epigenetic DNA modifications on cytosine”
